The source of these data is PubChem BioAssay (NCI).

Test systems include NCI-H23 lung; NCI-H226 lung; NCI-H322M lung; HOP-62 NSCLC; NCI-H460 lung; HOP-92 NSCLC; NCI-H522 lung; A549/ATCC NSCLC; 786-0 renal; COLO 205 colon; DU-145 prostate; K-562 leukemia; MALME-3M melanoma; MDA-MB-231 breast; RXF 393 renal; SF-268 CNS; SF-295 CNS; SF-539 CNS; UACC-257 melanoma; M14 melanoma.
What all share (assay): NCI-60 one-dose screen, 48 h (100 = growth as untreated, 0 = no growth, -100 = all killed)
Settings in all cases: 10 µM unless noted

This is part of a sample that, as a whole, favours compounds with a hit. Of some 83,000 tested, about 20% had one in any assay.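 For each line, cells grew in 96-well plates with the test compound present at a single concentration for 48 hours.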 A number with no mark means an inactive call. The source made the active and inactive calls. The calls were made as follows: active = growth percent below 10; inactive = the rest.

As to `CN(C)c1ccc(/C=N/NC(=O)CSc2nc3sc4c(c3c(=O)n2-c2ccccc2)CCCCC4)cc1`, the growth is 29.7% in the test on NCI-H23 lung; 96.5% in the test with NCI-H226 lung; 44.9% in the test with NCI-H322M lung; 21.5% in the test on HOP-62 NSCLC; 1.49% (active) in the test with NCI-H460 lung; 50.3% in the test on HOP-92 NSCLC. Further, the growth with NCI-H522 lung was 21.2%; with A549/ATCC NSCLC, 6.63% (active); in the test on 786-0 renal, 45%; with COLO 205 colon, 33.8%; in the test with DU-145 prostate, 14.9%; with K-562 leukemia, 63.8%. For the same molecule, the growth in the test on MALME-3M melanoma is 35.5%; in the test with MDA-MB-231 breast, 43.8%; in the test with RXF 393 renal, -6.22% (active); in the test with SF-268 CNS, 57.3%; in the test on SF-295 CNS, 19.1%; in the test with SF-539 CNS, 34.6%. Moreover, the growth in the test with UACC-257 melanoma is 64.8%; in the test on M14 melanoma, 46.6%.

Turning to `O=S(=O)(Nc1ccc(Br)cc1)c1ccc(-c2cnc(C3CC3)o2)cc1`, the growth is 40.8% in the test with NCI-H23 lung; 67.3% with NCI-H226 lung; 61.9% in the test with NCI-H322M lung; 27.1% in the test on HOP-62 NSCLC; 12.8% in the test with NCI-H460 lung; 43% in the test with HOP-92 NSCLC. For the same molecule, the growth in the test on NCI-H522 lung is 11%; with A549/ATCC NSCLC, 40.1%; with 786-0 renal it was 37.8%; with COLO 205 colon, 23.9%; in the test with DU-145 prostate it was 38.1%; with K-562 leukemia it was 11.3%. Also, the growth in the test on MALME-3M melanoma was 44.4%; in the test with MDA-MB-231 breast, 35.2%; in the test with RXF 393 renal, 10.4%; in the test on SF-268 CNS it was 39.9%; in the test on SF-295 CNS, 28.9%; with SF-539 CNS it was 3.63% (active). Also, the growth with UACC-257 melanoma is 66.1%; in the test on M14 melanoma, 18.1%.

For `c1ccc(Cn2cc3c(c2)-c2nc(Nc4ccccc4)ncc2CC3)cc1`, the growth with NCI-H23 lung is 71.7% [100 µM]; in the test on NCI-H226 lung it was 87.1% [100 µM]; in the test on NCI-H322M lung, 78.2% [100 µM]; in the test on HOP-62 NSCLC, 85.8% [100 µM]; in the test with NCI-H460 lung, 82.7% [100 µM]; in the test on HOP-92 NSCLC, 50.4% [100 µM]. Also, the growth in the test with NCI-H522 lung was 80% [100 µM]; in the test on A549/ATCC NSCLC, 81.9% [100 µM]; in the test on 786-0 renal, 97.3% [100 µM]; in the test with COLO 205 colon it was 106% [100 µM]; in the test on DU-145 prostate it was 83.2% [100 µM]; with K-562 leukemia, 108% [100 µM]. In addition, the growth in the test with MALME-3M melanoma is 83.5% [100 µM]; in the test on MDA-MB-231 breast, 65.2% [100 µM]; in the test with RXF 393 renal, 48.6% [100 µM]; in the test with SF-268 CNS it was 76.9% [100 µM]; in the test with SF-295 CNS it was 57.6% [100 µM]; with SF-539 CNS, 64.3% [100 µM]. Besides, the growth was 98.2% [100 µM] in the test with UACC-257 melanoma and 92.9% [100 µM] in the test on M14 melanoma.

Regarding `C#CC(F)(F)[C@]1(O)CCC2C3CCC4=CC(=O)CCC4=C3[C@@H](c3ccc(N(C)C)cc3)C[C@@]21C` (stereo not given in full), the growth in the test on NCI-H23 lung was 96.5%; in the test on NCI-H226 lung, 98.5%; in the test with NCI-H322M lung it was 92.8%; with HOP-62 NSCLC, 90.6%; in the test on NCI-H460 lung it was 93.4%; in the test on HOP-92 NSCLC, 67.8%. In addition, the growth in the test on NCI-H522 lung is 64.7%; in the test on A549/ATCC NSCLC it was 64.8%; with 786-0 renal, 69%; in the test on COLO 205 colon it was 101%; in the test with DU-145 prostate it was 104%; in the test with K-562 leukemia, 85.9%. Further, the growth in the test on MALME-3M melanoma was 103%; with MDA-MB-231 breast it was 84.7%; in the test on RXF 393 renal it was 98.1%; with SF-268 CNS, 95.9%; with SF-295 CNS, 86.2%; with SF-539 CNS it was 82.7%. Besides, the figures for the growth in the test with UACC-257 melanoma and in the test with M14 melanoma were 80.9% and 86.1%, respectively.

As for `CNC1=C(Br)C(=O)c2c(C(=O)OC)c(C)nc(C)c2C1=O`, the growth was 31.8% with NCI-H23 lung; 86.3% with NCI-H226 lung; 81.5% in the test with NCI-H322M lung; 99.9% with HOP-62 NSCLC; 30.4% in the test on NCI-H460 lung; 104% in the test with HOP-92 NSCLC. Also, the growth with NCI-H522 lung was 64.3%; with A549/ATCC NSCLC it was 58.1%; in the test with 786-0 renal, 102%; in the test with COLO 205 colon, 30.9%; with DU-145 prostate, 57.9%; in the test on K-562 leukemia, 64.4%. For the same molecule, the growth is -26.6% (active) in the test with MALME-3M melanoma; 71.6% in the test on MDA-MB-231 breast; 63.5% in the test on RXF 393 renal; 73.5% in the test with SF-268 CNS; 78.3% in the test with SF-295 CNS; 82.8% in the test on SF-539 CNS. The growth in the test on UACC-257 melanoma was 56.1%; in the test with M14 melanoma, 31.4%.

For `CCCCC1=C(Br)C(=O)c2ncccc2C1=O`, the growth was 95% in the test with NCI-H23 lung; 97.8% with NCI-H226 lung; 100% in the test on NCI-H322M lung; 91.3% with HOP-62 NSCLC; 105% in the test on NCI-H460 lung; 46.2% with HOP-92 NSCLC. Further, the growth in the test on NCI-H522 lung is 74.3%; in the test on A549/ATCC NSCLC it was 94.8%; in the test with 786-0 renal, 93.3%; with COLO 205 colon it was -6.16% (active); in the test with DU-145 prostate it was 103%; in the test with K-562 leukemia it was 30.2%. Moreover, the growth was 101% in the test with MALME-3M melanoma; 77.6% with MDA-MB-231 breast; 98.3% in the test with RXF 393 renal; 95.5% in the test on SF-268 CNS; 106% with SF-295 CNS; 94.5% with SF-539 CNS. Further, the growth in the test on UACC-257 melanoma is 92.6%; in the test on M14 melanoma it was 98.2%.

With `CCCCCCCCOC(=O)c1c(C)[nH]c(/C=C2\N=C(c3ccc[nH]3)C=C2OC)c1C`, the growth in the test on NCI-H23 lung is 3.19% (active); in the test on NCI-H226 lung, 9.15% (active); in the test with NCI-H322M lung it was 26%; with HOP-62 NSCLC it was 12.7%; in the test on NCI-H460 lung, 10.2%; in the test on HOP-92 NSCLC it was -12.5% (active). The growth is 4.04% (active) in the test with NCI-H522 lung; -10.9% (active) in the test with A549/ATCC NSCLC; -40.1% (active) with 786-0 renal; -33.7% (active) with COLO 205 colon; 23.3% in the test with DU-145 prostate; 10.8% with K-562 leukemia. Besides, the growth in the test with MALME-3M melanoma was -42.9% (active); in the test on MDA-MB-231 breast, -5.15% (active); in the test with RXF 393 renal it was -19.9% (active); in the test on SF-268 CNS, 24%; in the test with SF-295 CNS, -34.7% (active); in the test with SF-539 CNS it was 3.4% (active). Besides, the growth in the test with UACC-257 melanoma was -15.2% (active); in the test with M14 melanoma it was -56.1% (active).
